Targets with a hit are over-represented here; the source holds about 7,900 in all. About 0.6% of all pairs of compound and target were hits.
Key:
Test in all cases: log2 fold change, soluble protein after heating vs DMSO (PISA); higher = thermal stabilisation; K562 cells, 10 uM, 30 min; active = over 0.2 and 3.5 SD of the protein, either way, in both replicates (recomputed)
[1] = biological target: ZEB2 (UniProt O60315)
Method in brief: (§1)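 Thermal stability values are relative to control samples and come from duplicates. They are expressed as log2 fold changes. For measurement, K562 cells (2×10^6 cells/mL) received 10 μM compound for 30 min, and aliquots were heated for 3 min over 48°C-58°C, pooled, and extracted at 4°C in PBS with 0.5% NP-40. Soluble protein, the supernatant after 21,000xg for 90 min, was quantified by TMTpro 16plex LC-MS/MS with equalised channel sums.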

[2] = biological target: ZER1 (UniProt Q7Z7L7)
Method in brief: as §1

[3] = biological target: ZFAND5 (UniProt O76080)
Method in brief: as §1

[4] = biological target: ZFAND6 (UniProt Q6FIF0)
Method in brief: as §1

[5] = biological target: ZFP91 (UniProt Q96JP5)
Method in brief: as §1

[6] = biological target: ZFPL1 (UniProt O95159)
Method in brief: as §1

[7] = biological target: ZMAT2 (UniProt Q96NC0)
Method in brief: as §1

[8] = biological target: ZMYM1 (UniProt Q5SVZ6)
Method in brief: as §1

[9] = biological target: ZMYM3 (UniProt Q14202)
Method in brief: as §1

[10] = biological target: ZNF143 (UniProt P52747)
Method in brief: as §1

[11] = biological target: ZNF217 (UniProt O75362)
Method in brief: as §1

[12] = biological target: ZNF239 (UniProt Q16600)
Method in brief: as §1

[13] = biological target: ZNF277 (UniProt Q9NRM2)
Method in brief: as §1

[14] = biological target: ZNF511 isoform 1 (UniProt Q8NB15)
Method in brief: as §1

[15] = biological target: ZNF512 (UniProt Q96ME7)
Method in brief: as §1

[16] = biological target: ZNF579 (UniProt Q8NAF0)
Method in brief: as §1

[17] = biological target: ZNF609 (UniProt O15014)
Method in brief: as §1

[18] = biological target: ZNF622 (UniProt Q969S3)
Method in brief: as §1

[19] = biological target: ZRANB2 (UniProt O95218)
Method in brief: as §1

[20] = biological target: ZNF580 (UniProt Q9UK33)
Method in brief: as §1

Measured: log2 fold change

ZNF511 isoform 1, sequence (Q8NB15 whole entry, looked up, canonical isoform): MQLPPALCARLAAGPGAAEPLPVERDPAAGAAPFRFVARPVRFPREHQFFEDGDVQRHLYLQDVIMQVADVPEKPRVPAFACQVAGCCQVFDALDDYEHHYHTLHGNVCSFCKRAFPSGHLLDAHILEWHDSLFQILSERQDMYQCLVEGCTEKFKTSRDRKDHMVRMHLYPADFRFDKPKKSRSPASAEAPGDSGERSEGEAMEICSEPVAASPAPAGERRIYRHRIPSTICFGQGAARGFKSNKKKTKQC
ZMYM1, sequence (Q5SVZ6 whole entry, looked up): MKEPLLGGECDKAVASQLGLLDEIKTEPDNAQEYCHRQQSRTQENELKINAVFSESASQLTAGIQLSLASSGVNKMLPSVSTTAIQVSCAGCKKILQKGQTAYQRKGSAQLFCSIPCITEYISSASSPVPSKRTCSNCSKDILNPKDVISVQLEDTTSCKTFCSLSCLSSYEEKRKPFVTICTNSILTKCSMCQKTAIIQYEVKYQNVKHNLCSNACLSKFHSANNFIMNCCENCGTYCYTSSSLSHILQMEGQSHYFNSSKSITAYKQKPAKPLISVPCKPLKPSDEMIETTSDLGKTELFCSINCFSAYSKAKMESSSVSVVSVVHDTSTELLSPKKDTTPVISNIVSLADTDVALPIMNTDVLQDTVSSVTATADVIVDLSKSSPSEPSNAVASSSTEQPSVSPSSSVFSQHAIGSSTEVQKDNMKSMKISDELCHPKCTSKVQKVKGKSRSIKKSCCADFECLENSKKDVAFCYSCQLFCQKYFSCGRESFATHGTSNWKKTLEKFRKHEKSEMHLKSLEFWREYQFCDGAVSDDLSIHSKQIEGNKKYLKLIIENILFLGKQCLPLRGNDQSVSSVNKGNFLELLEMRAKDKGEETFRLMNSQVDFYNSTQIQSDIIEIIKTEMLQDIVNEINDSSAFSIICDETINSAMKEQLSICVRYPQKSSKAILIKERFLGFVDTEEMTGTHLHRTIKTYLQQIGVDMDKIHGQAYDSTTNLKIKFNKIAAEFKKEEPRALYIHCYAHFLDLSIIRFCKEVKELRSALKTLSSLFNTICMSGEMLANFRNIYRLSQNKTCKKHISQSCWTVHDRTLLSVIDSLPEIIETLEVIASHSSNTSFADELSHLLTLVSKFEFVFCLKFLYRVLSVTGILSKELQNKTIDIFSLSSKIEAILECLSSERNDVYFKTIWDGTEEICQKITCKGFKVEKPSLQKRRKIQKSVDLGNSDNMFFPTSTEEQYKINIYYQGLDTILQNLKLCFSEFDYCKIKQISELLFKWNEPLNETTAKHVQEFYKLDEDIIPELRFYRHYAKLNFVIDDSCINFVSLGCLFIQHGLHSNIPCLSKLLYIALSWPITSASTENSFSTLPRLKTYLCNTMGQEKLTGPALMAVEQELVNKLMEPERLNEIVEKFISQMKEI
ZNF143, sequence (P52747 whole entry, looked up): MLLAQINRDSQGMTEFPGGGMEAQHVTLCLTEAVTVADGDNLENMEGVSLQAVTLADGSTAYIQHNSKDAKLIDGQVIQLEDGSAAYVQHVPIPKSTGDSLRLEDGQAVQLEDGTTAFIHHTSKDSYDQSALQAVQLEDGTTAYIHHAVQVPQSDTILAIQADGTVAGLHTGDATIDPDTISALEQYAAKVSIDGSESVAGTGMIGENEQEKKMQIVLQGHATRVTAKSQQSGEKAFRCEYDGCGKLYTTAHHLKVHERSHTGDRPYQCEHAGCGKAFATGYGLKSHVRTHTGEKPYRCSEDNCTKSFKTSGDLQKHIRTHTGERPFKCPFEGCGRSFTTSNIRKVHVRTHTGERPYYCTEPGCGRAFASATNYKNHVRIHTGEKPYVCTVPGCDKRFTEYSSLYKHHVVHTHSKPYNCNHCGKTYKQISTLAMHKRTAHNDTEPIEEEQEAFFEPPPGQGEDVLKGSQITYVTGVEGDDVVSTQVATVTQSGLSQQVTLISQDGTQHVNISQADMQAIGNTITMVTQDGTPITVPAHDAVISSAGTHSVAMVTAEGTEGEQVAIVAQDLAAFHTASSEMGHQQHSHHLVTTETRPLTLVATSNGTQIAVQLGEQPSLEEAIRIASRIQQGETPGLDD
ZNF217, sequence (O75362 whole entry, looked up): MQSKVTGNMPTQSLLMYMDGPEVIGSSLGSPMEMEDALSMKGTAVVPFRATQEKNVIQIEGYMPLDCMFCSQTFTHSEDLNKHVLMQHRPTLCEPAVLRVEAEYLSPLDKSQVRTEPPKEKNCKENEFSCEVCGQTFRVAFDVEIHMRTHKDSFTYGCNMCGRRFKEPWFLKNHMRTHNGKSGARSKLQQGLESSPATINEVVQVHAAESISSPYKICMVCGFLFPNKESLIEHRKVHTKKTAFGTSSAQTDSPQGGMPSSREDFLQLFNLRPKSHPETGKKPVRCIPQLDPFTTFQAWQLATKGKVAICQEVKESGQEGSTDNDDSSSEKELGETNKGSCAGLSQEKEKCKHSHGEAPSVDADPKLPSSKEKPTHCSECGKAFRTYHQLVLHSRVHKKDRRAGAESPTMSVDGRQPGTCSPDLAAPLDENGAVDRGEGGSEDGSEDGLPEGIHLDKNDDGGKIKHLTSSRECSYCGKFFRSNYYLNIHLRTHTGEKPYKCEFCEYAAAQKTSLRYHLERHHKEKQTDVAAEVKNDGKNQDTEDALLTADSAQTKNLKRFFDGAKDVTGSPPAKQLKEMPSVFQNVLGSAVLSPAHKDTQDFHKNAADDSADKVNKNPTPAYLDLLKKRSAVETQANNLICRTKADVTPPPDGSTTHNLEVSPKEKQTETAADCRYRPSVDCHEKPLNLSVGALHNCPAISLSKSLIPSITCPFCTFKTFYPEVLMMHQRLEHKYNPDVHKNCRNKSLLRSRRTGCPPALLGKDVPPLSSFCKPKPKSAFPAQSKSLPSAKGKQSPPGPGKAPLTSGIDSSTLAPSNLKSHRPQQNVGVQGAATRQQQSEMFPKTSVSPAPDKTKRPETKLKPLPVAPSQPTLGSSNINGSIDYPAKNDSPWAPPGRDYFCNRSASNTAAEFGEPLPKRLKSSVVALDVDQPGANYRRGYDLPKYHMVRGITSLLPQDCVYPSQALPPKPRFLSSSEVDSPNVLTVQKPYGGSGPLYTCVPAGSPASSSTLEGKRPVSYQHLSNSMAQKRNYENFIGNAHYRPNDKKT
ZEB2, sequence (O60315 whole entry, looked up): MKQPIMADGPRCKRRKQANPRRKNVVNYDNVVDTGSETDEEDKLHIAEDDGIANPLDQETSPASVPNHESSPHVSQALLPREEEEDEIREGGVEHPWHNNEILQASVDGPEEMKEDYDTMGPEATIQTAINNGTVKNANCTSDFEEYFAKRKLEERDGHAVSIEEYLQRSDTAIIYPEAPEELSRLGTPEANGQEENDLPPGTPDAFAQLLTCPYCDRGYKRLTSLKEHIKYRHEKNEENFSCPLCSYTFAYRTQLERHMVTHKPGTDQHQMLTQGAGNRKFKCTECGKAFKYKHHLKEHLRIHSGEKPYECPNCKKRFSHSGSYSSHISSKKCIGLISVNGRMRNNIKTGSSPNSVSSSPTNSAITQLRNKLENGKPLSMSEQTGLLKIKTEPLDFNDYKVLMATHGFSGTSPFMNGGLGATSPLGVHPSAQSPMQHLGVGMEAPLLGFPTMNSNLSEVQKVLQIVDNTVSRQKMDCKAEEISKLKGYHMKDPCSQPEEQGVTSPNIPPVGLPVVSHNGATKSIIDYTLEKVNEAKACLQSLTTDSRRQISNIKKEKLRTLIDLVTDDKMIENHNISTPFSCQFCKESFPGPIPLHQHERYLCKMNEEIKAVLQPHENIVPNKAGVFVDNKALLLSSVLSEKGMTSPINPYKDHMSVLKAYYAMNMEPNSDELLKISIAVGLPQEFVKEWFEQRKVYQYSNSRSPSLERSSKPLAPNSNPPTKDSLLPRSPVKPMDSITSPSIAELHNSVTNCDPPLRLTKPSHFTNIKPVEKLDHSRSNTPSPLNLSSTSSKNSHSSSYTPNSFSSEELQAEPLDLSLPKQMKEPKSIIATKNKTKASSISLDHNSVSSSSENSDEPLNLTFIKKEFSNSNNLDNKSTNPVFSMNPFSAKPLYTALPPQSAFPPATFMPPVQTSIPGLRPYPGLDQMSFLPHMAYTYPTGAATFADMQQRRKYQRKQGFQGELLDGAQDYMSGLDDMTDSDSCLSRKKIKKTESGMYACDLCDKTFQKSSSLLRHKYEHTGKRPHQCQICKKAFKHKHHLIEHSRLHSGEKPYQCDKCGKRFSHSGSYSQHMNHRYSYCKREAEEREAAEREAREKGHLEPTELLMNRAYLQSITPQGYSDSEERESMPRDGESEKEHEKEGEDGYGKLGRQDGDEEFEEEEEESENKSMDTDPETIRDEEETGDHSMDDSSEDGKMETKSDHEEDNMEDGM
ZFPL1, sequence (O95159 whole entry, looked up): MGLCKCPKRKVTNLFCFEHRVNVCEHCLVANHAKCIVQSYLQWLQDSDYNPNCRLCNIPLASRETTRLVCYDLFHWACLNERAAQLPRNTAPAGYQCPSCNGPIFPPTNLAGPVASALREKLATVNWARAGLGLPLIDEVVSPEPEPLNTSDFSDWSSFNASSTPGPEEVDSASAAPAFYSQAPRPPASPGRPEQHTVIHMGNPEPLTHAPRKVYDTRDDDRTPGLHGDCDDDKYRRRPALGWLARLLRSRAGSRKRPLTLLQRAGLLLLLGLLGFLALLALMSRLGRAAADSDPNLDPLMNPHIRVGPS
ZFAND6, sequence (Q6FIF0 whole entry, looked up): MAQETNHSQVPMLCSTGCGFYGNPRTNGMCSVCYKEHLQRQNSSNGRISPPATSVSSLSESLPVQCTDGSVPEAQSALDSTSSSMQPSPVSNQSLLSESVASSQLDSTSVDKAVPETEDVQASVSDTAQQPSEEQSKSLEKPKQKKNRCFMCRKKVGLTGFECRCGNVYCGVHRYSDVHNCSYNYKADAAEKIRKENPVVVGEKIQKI
ZNF580, sequence (Q9UK33 whole entry, looked up): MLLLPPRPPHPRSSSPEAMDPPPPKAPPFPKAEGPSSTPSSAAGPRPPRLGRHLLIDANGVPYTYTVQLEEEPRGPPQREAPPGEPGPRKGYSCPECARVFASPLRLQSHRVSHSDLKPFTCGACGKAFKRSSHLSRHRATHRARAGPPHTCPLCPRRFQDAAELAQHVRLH

O=C1NC(=O)C(c2cnc3ccccn23)=C1c1cn2c3c(cc(F)cc13)CN(C(=O)N1CCCCC1)CC2
active: [17] -0.571
inactive: [1] 0.116 | [2] -0.198 | [3] -0.157 | [4] -0.013 | [5] 0.073 | [6] -0.003 | [7] 0.012 | [8] 0.045 | [9] 0.003 | [10] -0.042 | [11] -0.102 | [12] 0.082 | [13] 0.124 | [14] -0.095 | [15] -0.023 | [16] 0.038 | [18] 0.043 | [19] 0.12

O=C1NC(=O)/C(=C\c2ccc3nccnc3c2)S1
inactive: [1] -0.177 | [2] 0.031 | [3] -0.017 | [4] 0.007 | [5] 0.051 | [6] 0.021 | [7] -0.015 | [8] 0.005 | [9] 0.079 | [10] 0.045 | [11] 0.007 | [12] 0.065 | [13] -0.108 | [14] 0.017 | [16] -0.07 | [17] -0.006 | [18] -0.004 | [19] 0.051

CCN(CCCOc1ccc2c(Nc3cc(CC(=O)Nc4cccc(F)c4)[nH]n3)ncnc2c1)CCOP(=O)(O)O [barasertib]
inactive: [1] 0.117 | [2] 0.034 | [3] -0.013 | [4] 0.04 | [5] -0.105 | [6] -0.032 | [7] -0.047 | [8] 0.022 | [9] -0.076 | [10] 0.01 | [11] 0.03 | [12] -0.034 | [13] 0.026 | [14] -0.041 | [16] 0.037 | [17] 0.039 | [18] -0.001 | [19] -0.01

CNc1nc(-c2ccc3c(N)n[nH]c3c2)cc(N2C[C@@H](C(=O)NC3CCCCC3)CC[C@H]2C)n1
inactive: [1] -0.09 | [2] -0.245 | [3] -0.072 | [4] -0.017 | [5] -0.007 | [6] -0.031 | [7] -0.058 | [8] -0.021 | [9] -0.004 | [10] -0.118 | [11] -0.183 | [12] -0.055 | [13] 0.11 | [16] 0.089 | [20] 0.128 | [17] -0.004 | [18] -0.019 | [19] -0.066

Cc1ccc(NC(=O)c2cccc(N(C)C)c2)cc1NC(=O)c1ccc(O)cc1
inactive: [1] 0.071 | [2] -0.059 | [3] 0.034 | [4] 0.026 | [5] 0.036 | [6] 0.094 | [7] 0 | [8] 0.051 | [9] 0.056 | [10] 0.023 | [11] 0.006 | [12] 0.143 | [13] -0.097 | [14] 0.012 | [16] -0.183 | [17] 0.162 | [18] -0.036 | [19] -0.012

Cc1cc(SCc2sc(-c3ccc(C(F)(F)F)cc3)nc2C)ccc1OCC(=O)O
inactive: [1] 0.089 | [2] 0.055 | [3] -0.079 | [4] -0.038 | [5] 0.042 | [6] 0.025 | [7] -0.048 | [8] 0.032 | [9] -0.011 | [10] 0.028 | [11] 0.112 | [12] -0.172 | [13] 0.152 | [16] -0.009 | [20] -0.301 | [17] -0.134 | [18] -0.009 | [19] -0.086

Cc1nc(Nc2ncc(C(=O)Nc3c(C)cccc3Cl)s2)cc(N2CCN(CCO)CC2)n1 [dasatinib]
inactive: [1] -0.226 | [2] -0.033 | [3] 0.082 | [4] 0.03 | [5] 0.009 | [6] 0.04 | [7] 0.042 | [8] -0.045 | [9] 0.047 | [10] -0.007 | [11] -0.136 | [12] -0.074 | [13] 0.019 | [16] -0.148 | [20] -0.085 | [17] 0 | [18] 0.012 | [19] 0.078

Cc1ccc(NC(=O)c2ccc(CN3CC[C@H](N(C)C)C3)c(C(F)(F)F)c2)cc1Nc1nccc(-c2cncnc2)n1 [bafetinib]
inactive: [1] -0.017 | [2] -0.055 | [3] -0.022 | [4] -0.013 | [5] 0.191 | [6] -0.022 | [7] -0.053 | [8] -0.028 | [9] -0.061 | [10] -0.089 | [11] -0.057 | [12] -0.452 | [13] 0.246 | [14] -0.098 | [16] 0.107 | [17] -0.233 | [18] 0.021 | [19] -0.014

Cc1cc(Nc2cc(N3CCN(C)CC3)nc(Sc3ccc(NC(=O)C4CC4)cc3)n2)n[nH]1 [tozasertib]
inactive: [1] 0.022 | [2] 0.008 | [3] -0.076 | [4] -0.084 | [5] 0.01 | [6] 0.009 | [7] -0.039 | [8] -0.043 | [9] -0.033 | [10] 0.057 | [11] -0.07 | [12] -0.116 | [13] 0.202 | [14] 0.049 | [16] 0.041 | [20] -0.138 | [17] 0.078 | [18] -0.064 | [19] -0.029

NC(=O)c1ccc2nc(-c3ccc(Oc4ccc(Cl)cc4)cc3)[nH]c2c1
inactive: [1] 0.029 | [2] -0.311 | [3] -0.013 | [4] 0.003 | [5] 0.017 | [6] 0.055 | [7] 0.019 | [8] -0.135 | [9] -0.02 | [10] 0.039 | [11] 0.015 | [12] 0.248 | [13] -0.104 | [15] -0.014 | [16] 0.042 | [17] 0.029 | [18] 0.007 | [19] -0.015

Cn1cncc1[C@@](N)(c1ccc(Cl)cc1)c1ccc2c(c1)c(-c1cccc(Cl)c1)cc(=O)n2C [tipifarnib]
inactive: [1] 0.045 | [2] 0.111 | [3] 0.031 | [4] -0.09 | [5] 0.149 | [6] 0.008 | [7] -0.058 | [8] 0.01 | [9] 0.027 | [10] 0.037 | [11] -0.152 | [12] 0.178 | [13] 0.044 | [14] 0.062 | [16] 0 | [20] -0.204 | [17] 0 | [18] -0.048 | [19] -0.001

CC(C)C[C@@H](C=O)NC(=O)[C@H](CC(C)C)NC(=O)[C@H](CC(C)C)NC(=O)OCc1ccccc1
inactive: [1] 0.131 | [2] 0.039 | [3] 0.007 | [4] 0.119 | [5] 0 | [6] 0.038 | [7] 0.049 | [8] 0.006 | [9] 0.09 | [10] -0.119 | [11] 0.024 | [12] 0.045 | [13] 0.137 | [14] 0.195 | [16] -0.271 | [17] 0.031 | [18] -0.036 | [19] -0.027

Cc1cccc(-c2[nH]c(C(C)(C)C)nc2-c2ccc3nccnc3c2)n1
inactive: [1] 0.031 | [2] -0.248 | [3] 0.007 | [4] -0.088 | [5] -0.069 | [6] 0.032 | [7] 0.088 | [8] 0.042 | [9] -0.038 | [10] 0.021 | [11] 0.01 | [12] 0.013 | [13] -0.107 | [16] -0.073 | [20] -0.183 | [17] 0.014 | [18] 0.008 | [19] -0.05

CC(C)N(C[C@H]1O[C@@H](n2cnc3c(N)ncnc32)[C@H](O)[C@@H]1O)[C@H]1C[C@@H](CCc2nc3cc(C(C)(C)C)ccc3[nH]2)C1 [pinometostat]
inactive: [1] 0.06 | [2] 0.098 | [3] -0.047 | [4] -0.048 | [5] 0.136 | [6] -0.11 | [7] -0.037 | [8] 0.001 | [9] -0.011 | [10] 0.014 | [11] 0.002 | [12] -0.008 | [13] 0.267 | [16] 0.02 | [20] -0.072 | [17] 0.03 | [18] 0.014 | [19] 0.012

CCn1c(C(=O)N(C2CC2)C2CC2)cc2c3c(ncn3C)c(Nc3cc(C)n(C)n3)nc21
inactive: [1] -0.041 | [2] 0.045 | [3] 0.063 | [4] 0.046 | [5] -0.028 | [6] 0.042 | [7] 0.022 | [8] -0.079 | [9] -0.029 | [10] 0.075 | [11] -0.034 | [12] 0.004 | [13] -0.188 | [15] 0.128 | [16] 0.002 | [17] 0.007 | [18] 0.005 | [19] 0.014

From the supplement of paper PMC10849652
